Laboratory results: PubChem BioAssay (Tox21)
Inconclusive results are not listed. A call without a number means that no potency is given here. Values without a mark were called inactive. The source made the active and inactive calls. Unless noted, calls come from the whole dose curve; as a rule, active = well fitted curve in the direction sought with a large enough effect in the repeat runs; inconclusive = weak or mixed curves; inactive = no such curve, though single readings can be large; an effect the other way counts as inactive or inconclusive.

Tests used:
[1] = qHTS assay to identify small molecule antagonists of the thyroid receptor (TR) signaling pathway - cell viability counter screen (AID 743064); note: nearly all actives have a fitted effect of over 50% in size
Outline: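 GH3.TRE-Luc rat pituitary cells carrying a TRE-luciferase reporter were treated with compound plus 1 nM T3 (final) for 23.5 h at 37 °C. Viability was then read in the same wells by CellTiter-Fluor fluorescence after a further 30 min.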

[2] = qHTS assay to identify small molecule antagonists of the thyroid receptor (TR) signaling pathway (AID 743065); note: series mostly up to about 70 µM; nearly all actives have a fitted effect of over 55% in size
Outline: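 GH3.TRE-Luc rat pituitary cells (two TREs driving luciferase) were dosed with compound, then stimulated with 1 nM T3 (final) for 23.5 h at 37 C. ONE-Glo luminescence was the read-out, with CellTiter-Fluor fluorescence as the cytotoxicity counter-screen.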

[3] = test system: thyroid hormone receptor (rat, GH3 cells); assay: qHTS assay to identify small molecule agonists of the thyroid receptor (TR) signaling pathway (AID 743066; calls by dose curve)
[4] = biological target: Estrogen receptor (Homo sapiens) (UniProt P03372); assay: qHTS assay to identify small molecule antagonists of the estrogen receptor alpha (ER-alpha) signaling pathway (AID 743069; active = well fitted curve in the direction sought with a large enough effect in the signal ratio in the repeat runs, not every such curve was filed as active; the % refers to the signal ratio)
Outline: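 HEK293 ER-alpha-UAS-bla GripTite cells, held overnight in 2% charcoal-stripped FBS, 5,000 cells/well, preincubated 4 h, then compound plus 17beta-estradiol for 18 h at 37C. Beta-lactamase read by LiveBLAzer B/G FRET substrate, 2 h at room temperature.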

[5] = qHTS assay to identify small molecule antagonists of the estrogen receptor alpha (ER-alpha) signaling pathway - cell viability counter screen (AID 743074; calls by dose curve;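 note: HEK293 cells carrying ER-alpha-UAS-bla reporter stimulated with 17beta-estradiol; nearly all actives have a fitted effect of over 45% in size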)
[6] = biological target: Estrogen receptor (Homo sapiens) (UniProt P03372); assay: qHTS assay to identify small molecule agonists of the estrogen receptor alpha (ER-alpha) signaling pathway (AID 743075; calls by dose curve)
[7] = biological target: Estrogen receptor (Homo sapiens) (UniProt P03372); assay: qHTS assay to identify small molecule agonists of the estrogen receptor alpha (ER-alpha) signaling pathway using the BG1 cell line (AID 743079); note: nearly all actives have a fitted effect of over 20% in size
[8] = qHTS assay to identify small molecule antagonists of the estrogen receptor alpha (ER-alpha) signaling pathway using the BG1 cell line (AID 743080; calls by dose curve;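 note: BG1 cells stimulated with 17beta-estradiol alongside compound; series mostly up to about 70 µM; nearly all actives have a fitted effect of over 25% in size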)
Outline: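 Luminescence from a 4×ERE-luciferase reporter in BG1-Luc-4E2 cells served as read-out. Cells, pre-cultured 5 days in stripped-serum phenol-red-free medium, were exposed to compound with 17beta-estradiol co-stimulation for 21.5 h at 37 C.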

[9] = qHTS assay to identify small molecule antagonists of the estrogen receptor alpha (ER-alpha) signaling pathway using the BG1 cell line - cell viability counter screen (AID 743081);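 note: compound given together with 17beta-estradiol as the ER stimulus; series mostly up to about 70 µM; nearly all actives have a fitted effect of over 45% in size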
[10] = biological target: Aromatase (Homo sapiens) (UniProt P11511); assay: qHTS assay to identify aromatase inhibitors (AID 743083); note: series mostly up to about 70 µM; nearly all actives have a fitted effect of over 55% in size
[11] = qHTS assay to identify aromatase inhibitors - cell viability counter screen (AID 743084);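 note: cells stimulated with testosterone during compound exposure; nearly all actives have a fitted effect of over 55% in size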
[12] = biological target: Aryl hydrocarbon receptor (Homo sapiens) (UniProt P35869); assay: qHTS assay to identify small molecule that activate the aryl hydrocarbon receptor (AhR) signaling pathway (AID 743085); note: nearly all actives have a fitted effect of over 15% in size; note: potency is the fitted concentration of half-maximal effect;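 for activation: HG2L7.5c1 human HepG2 liver cells with stably integrated DRE-driven firefly reporter; series mostly up to about 70 µM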
Outline: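 HepG2 cells (HG2L7.5c1) stably carrying a firefly luciferase reporter driven by 20 dioxin responsive elements were exposed to compound for 24 h at 37C after a 5 h settling period; luminescence rise (ONE-Glo) indicated activation.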

[13] = qHTS assay to identify small molecule that activate the aryl hydrocarbon receptor (AhR) signaling pathway - cell viability counter screen (AID 743086);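 note: HepG2 liver cells carrying the AhR DRE luciferase reporter; series mostly up to about 70 µM; nearly all actives have a fitted effect of over 45% in size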
Outline: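 HepG2-AhR-luc (HG2L7.5c1) cells, 4000/well, treated 24 h at 37 C with compound; viability measured as CellTiter-Fluor fluorescence after 30 min in the same wells as the luciferase read.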

[14] = biological target: Peroxisome proliferator-activated receptor gamma (Homo sapiens) (UniProt P37231); assay: qHTS assay to identify small molecule agonists of the peroxisome proliferator-activated receptor gamma (PPARg) signaling pathway (AID 743094; active = well fitted activation curve with a large enough effect in the signal ratio in the repeat runs, not every such curve was filed as active; the % refers to the signal ratio)
Outline: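 Compounds dissolved in DMSO were added to PPARg UAS-bla HEK293H cells for 17 h at 37C, and reporter expression was quantified by fluorescence intensity after 1 h with LiveBLAzer B/G FRET substrate.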

[15] = biological target: Peroxisome proliferator-activated receptor gamma (Homo sapiens) (UniProt P37231); assay: qHTS assay to identify small molecule antagonists of the peroxisome proliferator-activated receptor gamma (PPARg) signaling pathway (AID 743191; calls by dose curve; note: series mostly up to about 63 µM; nearly all actives have a fitted effect of over 30% in size)
Outline: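 GeneBLAzer PPARg UAS-bla HEK293H cells, 5 h post-plating, exposed to compounds 17 h at 37C. LiveBLAzer B/G FRET substrate added for 1 h at room temperature; beta-lactamase reporter read by fluorescence intensity.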

[16] = qHTS assay to identify small molecule antagonists of the peroxisome proliferator-activated receptor gamma (PPARg) signaling pathway - cell viability counter screen (AID 743194); note: nearly all actives have a fitted effect of over 55% in size
Outline: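 Cytotoxicity counter screen in PPARg-bla HEK293H cells, same wells as reporter assay. Compounds plus 50 nM rosiglitazone (final) for 17 h at 37 C, then viability read by CellTiter-Glo luminescence.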

[17] = qHTS assay for small molecule agonists of the antioxidant response element (ARE) signaling pathway - cell viability counter screen (AID 743203; calls by dose curve; note: nearly all actives have a fitted effect of over 55% in size)
Outline: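 Following 16 hrs of compound treatment at 37C, HepG2 cells with an ARE-controlled beta-lactamase gene were lysed with CellTiter-Glo. Luminescence was read after 30 min at room temperature.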

[18] = qHTS assay for small molecule activators of the heat shock response signaling pathway - cell viability counter screen (AID 743209); note: nearly all actives have a fitted effect of over 50% in size
Outline: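 Readout: CellTiter-Glo luminescence, 30 min at room temperature. System: HSE-bla HeLa cells, 1500/well, plated overnight. Treatment: compounds in DMSO, 5 h at 37 C.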

[19] = qHTS assay for small molecule activators of the heat shock response signaling pathway (AID 743210; active = well fitted activation curve with a large enough effect in the signal ratio in the repeat runs, with a control signal flat, not every such curve was filed as active; the % refers to the signal ratio; note: series mostly up to about 63 µM)
Outline: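 HSE-bla HeLa cells (beta-lactamase reporter under heat shock response elements), plated overnight, then exposed to compounds 5 h at 37 C; LiveBLAzer B/G FRET substrate added, 2.5 h at room temperature, fluorescence intensity read.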

[20] = qHTS assay for small molecule agonists of the antioxidant response element (ARE) signaling pathway (AID 743202; active = well fitted activation curve with a large enough effect in the signal ratio in the repeat runs, not every such curve was filed as active; the % refers to the signal ratio)
Outline: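 ARE-bla HepG2 cells (beta-lactamase reporter under the antioxidant response element), plated 5 hours, then exposed to compounds 16 hours at 37 C. LiveBLAzer B/G FRET substrate added for 2 hours at room temperature; fluorescence intensity read.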

Aromatase (Homo sapiens), sequence (P11511 whole entry, looked up): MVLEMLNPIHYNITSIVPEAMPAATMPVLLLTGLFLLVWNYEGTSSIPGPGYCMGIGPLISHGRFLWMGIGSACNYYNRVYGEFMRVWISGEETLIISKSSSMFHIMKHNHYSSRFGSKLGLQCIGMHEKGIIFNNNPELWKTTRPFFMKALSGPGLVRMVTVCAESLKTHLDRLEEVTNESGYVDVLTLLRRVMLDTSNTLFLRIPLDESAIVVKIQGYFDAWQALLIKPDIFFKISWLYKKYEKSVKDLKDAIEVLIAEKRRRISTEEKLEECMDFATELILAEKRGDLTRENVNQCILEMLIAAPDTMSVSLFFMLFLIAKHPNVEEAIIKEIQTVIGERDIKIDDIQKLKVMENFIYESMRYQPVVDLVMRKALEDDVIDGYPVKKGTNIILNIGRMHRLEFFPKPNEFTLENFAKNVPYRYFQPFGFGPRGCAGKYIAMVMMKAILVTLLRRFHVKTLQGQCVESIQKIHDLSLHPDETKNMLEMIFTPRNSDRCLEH
Estrogen receptor (Homo sapiens), sequence (P03372 whole entry, looked up): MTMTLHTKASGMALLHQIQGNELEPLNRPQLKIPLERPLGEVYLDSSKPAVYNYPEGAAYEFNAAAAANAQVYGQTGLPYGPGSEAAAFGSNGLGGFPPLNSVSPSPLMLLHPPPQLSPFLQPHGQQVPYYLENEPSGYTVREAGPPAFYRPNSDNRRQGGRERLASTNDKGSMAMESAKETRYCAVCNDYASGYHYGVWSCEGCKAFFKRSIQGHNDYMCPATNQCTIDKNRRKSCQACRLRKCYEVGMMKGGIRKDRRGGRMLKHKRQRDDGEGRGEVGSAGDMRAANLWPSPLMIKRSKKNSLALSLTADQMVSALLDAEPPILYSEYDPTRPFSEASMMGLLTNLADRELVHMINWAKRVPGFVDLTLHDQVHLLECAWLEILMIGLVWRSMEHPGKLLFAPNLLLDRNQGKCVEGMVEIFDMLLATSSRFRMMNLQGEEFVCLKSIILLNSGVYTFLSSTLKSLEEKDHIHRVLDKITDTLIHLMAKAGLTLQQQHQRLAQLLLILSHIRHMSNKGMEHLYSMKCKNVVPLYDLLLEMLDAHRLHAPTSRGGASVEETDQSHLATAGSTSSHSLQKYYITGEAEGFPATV
Peroxisome proliferator-activated receptor gamma (Homo sapiens), sequence (P37231 whole entry, looked up): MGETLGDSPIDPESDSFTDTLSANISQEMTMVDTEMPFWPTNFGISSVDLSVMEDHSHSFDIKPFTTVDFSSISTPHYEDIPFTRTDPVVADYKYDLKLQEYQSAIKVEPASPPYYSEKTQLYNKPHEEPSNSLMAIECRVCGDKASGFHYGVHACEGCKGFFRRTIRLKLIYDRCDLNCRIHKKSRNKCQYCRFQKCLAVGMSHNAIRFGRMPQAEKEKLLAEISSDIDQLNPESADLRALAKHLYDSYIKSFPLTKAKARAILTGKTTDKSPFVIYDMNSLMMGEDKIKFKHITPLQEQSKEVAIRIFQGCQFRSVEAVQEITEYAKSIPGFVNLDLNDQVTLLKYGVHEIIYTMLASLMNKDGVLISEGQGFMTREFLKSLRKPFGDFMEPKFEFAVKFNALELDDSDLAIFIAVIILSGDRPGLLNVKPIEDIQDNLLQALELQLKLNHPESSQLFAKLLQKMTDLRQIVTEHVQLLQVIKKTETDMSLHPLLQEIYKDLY
Aryl hydrocarbon receptor (Homo sapiens), sequence (P35869 whole entry, looked up): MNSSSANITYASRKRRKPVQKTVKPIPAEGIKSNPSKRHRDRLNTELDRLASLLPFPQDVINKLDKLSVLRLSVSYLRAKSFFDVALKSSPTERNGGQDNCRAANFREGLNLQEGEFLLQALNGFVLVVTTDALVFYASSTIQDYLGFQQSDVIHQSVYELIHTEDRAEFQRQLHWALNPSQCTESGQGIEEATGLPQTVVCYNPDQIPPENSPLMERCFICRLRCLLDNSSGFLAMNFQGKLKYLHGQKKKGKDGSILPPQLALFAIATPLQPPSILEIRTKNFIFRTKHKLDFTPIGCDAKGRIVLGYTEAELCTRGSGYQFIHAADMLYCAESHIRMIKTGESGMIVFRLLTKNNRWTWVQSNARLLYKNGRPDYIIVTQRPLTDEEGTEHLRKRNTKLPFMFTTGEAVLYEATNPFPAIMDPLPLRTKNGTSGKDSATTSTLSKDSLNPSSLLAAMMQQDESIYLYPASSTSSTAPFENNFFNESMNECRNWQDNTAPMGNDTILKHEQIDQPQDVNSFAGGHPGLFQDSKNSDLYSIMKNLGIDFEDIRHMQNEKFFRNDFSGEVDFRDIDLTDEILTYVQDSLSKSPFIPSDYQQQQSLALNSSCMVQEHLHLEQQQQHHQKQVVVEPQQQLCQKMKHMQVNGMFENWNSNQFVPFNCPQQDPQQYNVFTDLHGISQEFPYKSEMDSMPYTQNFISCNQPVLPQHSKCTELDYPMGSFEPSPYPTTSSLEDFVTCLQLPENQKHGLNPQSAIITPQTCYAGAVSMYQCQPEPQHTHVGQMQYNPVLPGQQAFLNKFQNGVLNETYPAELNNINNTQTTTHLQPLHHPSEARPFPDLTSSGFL

SMILES	Potency [1]	Potency [2]	outcome [3]	outcome [4]	outcome [5]	outcome [6]	Potency [7]	Potency [8]	outcome [9]	Potency [10]	Potency [11]	Potency [12]	Potency [13]	outcome [14]	Potency [15]	outcome [16]	outcome [17]	outcome [18]	outcome [19]	Potency [20]
CC(C)N(c1ccccc1)C(C)C	inactive	inactive	inactive	inactive	inactive	inactive	inactive	inactive	inactive	inactive	inactive	inactive	inactive	inactive	inactive	inactive	inactive	inactive	inactive	
CC(C)C(=O)OCCc1ccccc1	inactive	inactive	inactive	inactive	inactive	inactive	inactive	inactive	inactive	inactive	inactive	inactive		inactive	inactive	inactive	inactive	inactive	inactive	inactive
O=C(O)CCSSCCC(=O)O	inactive	inactive	inactive	inactive	inactive	inactive	inactive	inactive	inactive	inactive	inactive	inactive	inactive	inactive	inactive	inactive	inactive	inactive	inactive	
O=C(O)C(=O)Cc1ccccc1	inactive	inactive	inactive	inactive	inactive	inactive	inactive	inactive	inactive	inactive	inactive	inactive	inactive		inactive		inactive	inactive		
CCCCCCCCOS(=O)(=O)O	inactive	inactive	inactive	inactive	inactive	inactive	inactive	inactive	inactive	inactive	inactive	inactive		inactive	inactive	inactive	inactive	inactive		
CC(=O)OC(C)OC(=O)C(C)c1ccc(-c2ccccc2)c(F)c1 (stereo not drawn)	inactive	inactive	inactive	inactive	inactive	inactive	inactive	inactive	inactive	inactive	inactive	inactive	inactive	inactive		inactive	inactive	inactive	inactive	inactive
CC(=O)NCCCCCC(=O)O	inactive	inactive	inactive	inactive	inactive	inactive	inactive	inactive	inactive	inactive	inactive	inactive	inactive		inactive	inactive	inactive	inactive	inactive	inactive
NNc1nnc(NN)c2ccccc12	inactive	inactive	inactive	inactive	inactive	inactive	inactive	inactive	inactive	inactive	inactive	29.8 µM (active)	inactive	inactive	inactive	inactive	inactive	inactive	inactive	inactive
